Source: ChEMBL document CHEMBL3988442, “University of Dundee, Small-Polar-MMV Screening Library” (2021)
In all, about 48,000 compounds went through this assay and about 13,000 (27%) showed an effect of 50% or more. This is one part of the list.

Each compound was assayed on Wolbachia pipientis (assay: Anti-Wolbachia Cell-Based Screen). Conditions: 5 µM.
Type: functional
Set-up: scale not given: in the data most compounds retested in dose-response had high values
For `Cc1noc(C2CCC3(CCN(C(=O)c4cnccn4)CC3)O2)n1` (stereo unspecified), the “Percent Effect” value was 108.3%. For `Cc1nc[nH]c1CN1CCOC(CCNC(=O)c2ccsc2)C1` (stereo unspecified), the “Percent Effect” value was 3.165%. In the case of `CSCCc1c(-c2ccccc2)ncn1CCNc1cccnc1`, the “Percent Effect” value was -1.445%. In the case of `Cc1cc(C2CCCN2C(=O)CN2CCc3ccccc32)on1` (stereo unspecified), the “Percent Effect” value was -2.751%. With `CN(C)Cc1cccc(C(=O)N2CCCC(n3cncn3)C2)c1` (stereo unspecified) the “Percent Effect” value was 139.2%. In the case of `COc1cccc(S(=O)(=O)NC(=O)CC2CCCO2)c1` (stereo unspecified), the “Percent Effect” value was 94.52%. With `Cc1nc(CNCc2cccnc2Oc2ccc(C)c(F)c2F)c[nH]1` the “Percent Effect” value was -6.11%. With `CCCc1cc(NCCC2CCCOC2)n2nccc2n1` (stereo unspecified) the “Percent Effect” value was -37.65%. `CN1N=C(C(=O)N(Cc2ccco2)C2CCCC2)CCC1=O` was tested, and the “Percent Effect” value was 120.9%. With `CN(C)CCn1c2c(ccc1=O)CC(NC(=O)c1cnccn1)CC2.O=C(O)C(F)(F)F` (stereo unspecified) the “Percent Effect” value was 97.98%. `O=C(O)C(F)(F)F.O=C(O)C(F)(F)F.O=C(O)C(F)(F)F.c1cncc(C[C@H]2[C@H](N3CCOCC3)CCN2Cc2cccs2)c1` was tested, and the “Percent Effect” value was -5.101%. In the case of `Cc1ccc(-c2noc(C(O)CC(C)C)n2)nn1` (stereo unspecified), the “Percent Effect” value was -5.785%. For `CCN(C(=O)c1ccc(-c2ccccc2)nc1C)C1CC(=O)NC1=O` (stereo unspecified), the “Percent Effect” value was 2.82%. For `COc1ccc(-c2n[nH]c(C)c2CC(=O)N2CCOCC2)cc1`, the “Percent Effect” value was 82.2%. With `CC(C)(O)CCc1cccc(C(=O)NCC2COCCO2)c1` (stereo unspecified) the “Percent Effect” value was 5.622%. `O=C(O)C(F)(F)F.O=C1COC2(CCN(Cc3nccs3)CC2)CN1CC1CC1` was tested, and the “Percent Effect” value was -7.755%. With `CC(C)N1CCC(c2nnc(CN3CCCC3)n2C2CC2)CC1` the “Percent Effect” value was -3.352%. For `COCC1CC2(CCN(C(=O)c3oc4ccccc4c3C)CC2)CO1` (stereo unspecified), the “Percent Effect” value was -1.277%. In the case of `Cc1ccc(-c2[nH][nH]c(=O)c2CCN)cc1`, the “Percent Effect” value was 116.2%. `O=C(NC1(c2nccs2)CCCC1)c1cc(C2CC2)[nH]n1` was tested, and the “Percent Effect” value was -18.19%. With `Cc1ccccc1CN(Cc1ccccn1)C(=O)CN(C)C(C)C` the “Percent Effect” value was -1.429%. `CNC(=O)c1ccc(CN(C)c2ccc(C(F)(F)F)cn2)cc1` was tested, and the “Percent Effect” value was 22.77%. For `COCC(=O)N[C@H]1C[C@H]2C(=O)NC[C@@H](CCC(=O)NC3CC3)N2C1`, the “Percent Effect” value was -1.651%. With `c1ccc2c(N3CCCCC3Cn3cncn3)ncnc2c1` (stereo unspecified) the “Percent Effect” value was -5.98%. For `CC(C)N(CCNC(=O)c1n[nH]c2ccccc12)C(C)C`, the “Percent Effect” value was 25.98%. For `Cc1nonc1C1CCCN1CCC(=O)N1CCc2ccccc2C1` (stereo unspecified), the “Percent Effect” value was 3.529%. With `COc1ccc(Cl)cc1CS(=O)(=O)CC(=O)NC(C)CCC(C)C` (stereo unspecified) the “Percent Effect” value was 2.702%. `Cc1cc(C(=O)NCc2ccc(N3CCCC(C(N)=O)C3)cc2)[nH]n1` (stereo unspecified) was tested, and the “Percent Effect” value was -1.321%. For `CCN(CC(=O)NC(C)C)S(=O)(=O)N1CCC(C)C1` (stereo unspecified), the “Percent Effect” value was 1.094%. For `CC(C)c1ccc(OCCC(=O)N(C)CC(N)=O)cc1`, the “Percent Effect” value was 4.31%. In the case of `c1ccc(CCN2CCOC(CNc3cccnn3)C2)nc1` (stereo unspecified), the “Percent Effect” value was 95.59%. For `CCN1CCN(C(=O)c2cnc(Cc3c(Cl)cccc3Cl)nc2O)CC1`, the “Percent Effect” value was 1.362%. With `COc1cc(NC(=O)N(C)C(C2CC2)C2CC2)ncn1` the “Percent Effect” value was -1.888%. With `Cc1cncnc1C1CCN(CCO)CC1` the “Percent Effect” value was 125.7%. For `N#Cc1cc2c(nc1SCc1cc(O)nc(O)n1)CCCC2`, the “Percent Effect” value was 96.26%. In the case of `Cn1ccnc1CN1CCCN(C(=O)c2ccc3c(c2)OCO3)CC1`, the “Percent Effect” value was 100.5%. With `Cc1ncccc1C(=O)N1CCC2(CCc3ccccc3C(=O)N2)C1` (stereo unspecified) the “Percent Effect” value was 98.8%. For `CC(C)c1nc(C(=O)N2C[C@H]3CC[C@@H]2CN(C2CCOCC2)C3)cs1`, the “Percent Effect” value was -6.079%. `CCCNC(=O)NCc1cccnc1OC` was tested, and the “Percent Effect” value was 1.177%. In the case of `O=C1COc2cccc(OCc3ccccn3)c2N1`, the “Percent Effect” value was -1.975%. For `Cc1nc(CN2C(=O)CCC23CCN(Cc2ccccn2)CC3)cs1.O=C(O)C(F)(F)F.O=C(O)C(F)(F)F`, the “Percent Effect” value was 113.7%. For `O=C1CC(Nc2ccc3nccnc3n2)CN1c1ccccc1` (stereo unspecified), the “Percent Effect” value was -12.7%. `CN(C)C(=O)N1CCN(C(=O)c2cccc(Cl)c2)CC2(CNC(=O)C2)C1` (stereo unspecified) was tested, and the “Percent Effect” value was -8.821%. With `CC(C)C1CN(S(=O)(=O)C2CC2)CCCN1Cc1ccc(F)cc1` (stereo unspecified) the “Percent Effect” value was -0.9864%. `CNC(=O)c1cccc(NC(=O)NC(C)CCc2cccn2C)c1C` (stereo unspecified) was tested, and the “Percent Effect” value was -20.84%. `CS(=O)(=O)N1C[C@@H]2CC[C@H](C1)N(C(=O)CCc1ccsc1)C2` was tested, and the “Percent Effect” value was 10.69%. `CCCC(C#N)NC(=O)CCCOc1cccc(C(C)=O)c1` (stereo unspecified) was tested, and the “Percent Effect” value was 17.87%. With `c1nc(N2CCCC(Cn3cncn3)C2)c2ccsc2n1` (stereo unspecified) the “Percent Effect” value was 13.9%. For `Cn1cc(N2CC3(CCN(Cc4nccn4C)C3)CC2=O)cn1.O=C(O)C(F)(F)F` (stereo unspecified), the “Percent Effect” value was -13.1%. For `Cc1cccc(C(C(=O)NCc2csc(-c3ncccn3)n2)N(C)C)c1` (stereo unspecified), the “Percent Effect” value was 2.9%. In the case of `CCC(CC)C(O)CNC(=O)Nc1cc(C)nn1C` (stereo unspecified), the “Percent Effect” value was 91.79%. With `N#CCCN(C(=O)CN1CCCC1c1ccsc1)c1ccccc1F` (stereo unspecified) the “Percent Effect” value was -4.506%. In the case of `CSc1ccc(NS(=O)(=O)c2cnn(C)c2)cn1`, the “Percent Effect” value was -3.394%. In the case of `NC(=O)C1(CCCc2ccccn2)CCCN(CCO)C1` (stereo unspecified), the “Percent Effect” value was 112.7%. For `Cc1ccc(C(=O)N2CCCN(Cc3cscn3)CC2)o1`, the “Percent Effect” value was 108%. For `c1c(-c2nc(CN3CCOCC3)no2)nnn1CC1CCCCC1`, the “Percent Effect” value was -29.06%. In the case of `Cc1nn(C)c(C)c1-c1ccc(=O)n(C(C)C(=O)NC(C)(C)C)n1` (stereo unspecified), the “Percent Effect” value was 122.1%. `COCCCN(Cc1ccncc1)c1cc(C)ncn1` was tested, and the “Percent Effect” value was 0.1133%. In the case of `O=C(O)c1cc(-c2ccncc2)cc(S(=O)(=O)N2CCSCC2)c1`, the “Percent Effect” value was -4.815%. `COc1ncc(-c2nccn2-c2ccccc2CN2CCOCC2)cn1` was tested, and the “Percent Effect” value was 4.794%. `CN1CCC(c2cccc(C(=O)N(C)C)n2)CC1` was tested, and the “Percent Effect” value was 118.3%. `O=C(O)C(F)(F)F.O=C1CC(c2ccccc2)C2(CCN(C(=O)c3ccncc3F)CC2)N1` (stereo unspecified) was tested, and the “Percent Effect” value was 7.558%. In the case of `CN(C)S(=O)(=O)Nc1ccc(-n2nccc2C(F)(F)F)cc1`, the “Percent Effect” value was -20.66%. For `Cc1occc1C(=O)N1CCC[C@]2(C[C@@H](OCc3ccncc3)CO2)C1.O=C(O)C(F)(F)F`, the “Percent Effect” value was -11.73%. `Cc1nc(-c2ccc(Cl)s2)sc1C(=O)N(C)CC(N)=O` was tested, and the “Percent Effect” value was 2.802%. For `CC(C)Cc1noc(CN2CCN(C(=O)c3cccs3)CC2)n1`, the “Percent Effect” value was -25.07%.
